{"source": "ChEMBL document CHEMBL4888484", "about": "“Replenishing the malaria drug discovery pipeline: Screening and hit evaluation of the MMV Hit Generation Library 1 (HGL1) against asexual blood stage Plasmodium falciparum ,using a nano luciferase reporter read-out” (2022)", "note": "Out of some 4,800 compounds screened, about 420 (8.8%) showed an effect of 50% or more. For the sample, strong results were picked, then their nearest neighbours and some compounds at random."}
{"test_system": "Plasmodium falciparum", "assay": "Confirmatory screen in NF54 nanoGlo assay, in single point, at 2uM, 72h", "type": "functional, Erythrocyte", "conditions": "timepoint 72 hour", "units": {"% Inhibition": "%"}}
{"smiles": "COc1cc(N2CCn3c(nc4cc(Cl)ccc43)C2)ccc1NC(=O)c1ccccc1OC", "% Inhibition": 4}
{"smiles": "Cc1cc(C(=O)NCc2ccco2)nn1C(F)F", "% Inhibition": -13}
{"smiles": "Cc1ccc(C(=O)Nc2ccc(N3CCN(c4c(F)c(F)c(F)c(F)c4F)CC3)cc2)c(Cl)c1", "% Inhibition": 10}
{"smiles": "CS(=O)(=O)n1c(CCCc2ccccc2)nc2ccccc21", "% Inhibition": 1}
{"smiles": "c1ccc(CC2=NCCc3ccccc32)cc1", "% Inhibition": 65}
{"smiles": "CC(C)CN(CC(C)(C)C)C(=O)c1cc[nH]n1", "% Inhibition": -6}
{"smiles": "COc1ccc(Cl)cc1S(=O)(=O)N(C)[C@H]1CCc2n[nH]c(=O)n2CC1", "% Inhibition": -5}
{"smiles": "Cc1cc(-c2csc(CN3C(=O)CNC3=O)n2)cc(C)c1F", "% Inhibition": -4}
{"smiles": "CC(C)c1cc(=O)[nH]c(-n2nc(C3CC3)cc2NC(=O)COc2ccc3ccccc3c2)n1", "% Inhibition": 70}
{"smiles": "COC(=O)c1ncn(CNC2(c3ccc(Cl)cc3)CCCC2)n1", "% Inhibition": 6}
{"smiles": "CC12CN(S(=O)(=O)c3ccc4c(c3)OCCO4)C3(C(=O)OCc4ccccc4)CC1CCC23C", "note": "(centres undefined)", "% Inhibition": 59}
{"smiles": "O=C(Nc1ccn(Cc2cccnc2)n1)c1ccc(-c2ccccc2F)o1", "% Inhibition": -2}
{"smiles": "N#Cc1ccc(CNc2ccccc2OCC(F)F)o1", "% Inhibition": -10}
{"smiles": "COc1ccc(-c2c(C)nn3c(N4CCC(C(=O)NC5CC5)CC4)cc(C)nc23)cc1OC", "% Inhibition": 37}
{"smiles": "O=C1C2C3C=CC(C3=C(c3ccccc3)c3ccccc3)C2C(=O)N1CCO", "note": "(centres undefined)", "% Inhibition": -5}
{"smiles": "COc1cccc(CNC(=O)Cn2c(=O)n(Cc3cccc(OC)c3)c(=O)c3sccc32)c1", "% Inhibition": 2}
{"smiles": "CC(C)(C)C(=O)NCCNC(=O)c1ccccn1", "% Inhibition": 8}
{"smiles": "O=C(Nc1ccncc1)c1ccc2ccccc2n1", "% Inhibition": 0}
{"smiles": "Cn1ccnc1CN1CCC[C@@](O)(CNS(=O)(=O)c2cccs2)CC1", "% Inhibition": -10}
{"smiles": "O=C(NC(Cn1ccccc1=O)c1ccccc1)C1CCOC1", "note": "(centres undefined)", "% Inhibition": 2}
{"smiles": "C[C@]1(CCc2ccc(O)cc2)Nc2ccccc2-c2nc(=O)c(-c3ccc(F)cc3)nn21", "% Inhibition": 8}
{"smiles": "O=S1(=O)NC(c2ccccc2)(c2ccccc2)c2ccccc21", "% Inhibition": 1}
{"smiles": "CN1CCN(Cc2cc3cc4c(cc3nc2-c2ccc(Cl)cc2)OCO4)CC1=O", "% Inhibition": 53}
{"smiles": "Brc1ccc2sncc2c1", "% Inhibition": -3}
{"smiles": "COc1cc(C(c2c(C)n(C)n(-c3ccccc3)c2=O)c2c(C)n(C)n(-c3ccccc3)c2=O)c(Br)c(Br)c1OCc1ccccc1", "% Inhibition": 7}
{"smiles": "COc1c(Br)cc(Br)cc1C(N)=O", "% Inhibition": -5}
{"smiles": "CCOc1ccc(NC(=O)c2cnc(N(Cc3ccccc3)C(C)C)nc2N)cc1", "% Inhibition": -15}
{"smiles": "Cc1cc(N2C(=O)CCS2(=O)=O)cc(C)c1S(=O)(=O)NCc1ccccn1", "% Inhibition": 2}
{"smiles": "Cc1cccc(CN2C(=O)[C@@H]3CCCN3c3ccc(C#N)cc32)c1", "% Inhibition": 0}
{"smiles": "COc1cccc(CC(=O)N2CCc3nc(N4CCC(C)CC4)nc(Oc4ccccc4OC)c3C2)c1", "% Inhibition": 45}
{"smiles": "C=CCNC(=O)c1cc(Br)cc(Br)c1OC", "% Inhibition": 6}
{"smiles": "COCCCN(Cc1c(C)nn(-c2cccc(F)c2)c1N1CCN(C)CC1)S(=O)(=O)c1ccc2ccccc2c1", "% Inhibition": 7}
{"smiles": "Nc1c(-c2nc3ccccc3[nH]2)c2nc3ccccc3nc2n1Cc1ccccc1F", "% Inhibition": 64}
{"smiles": "O=C(Cc1ccc(F)cc1F)N1CCc2[nH]nc(C(=O)N3CCN(c4ccccc4)CC3)c2C1", "% Inhibition": 3}
{"smiles": "CS(=O)(=O)N1CCC[C@H](Cn2nnnc2C=Cc2ccccc2)C1", "% Inhibition": 8}
{"smiles": "CC(NC(=O)N1CCCCC1)(C(F)(F)F)C(F)(F)F", "% Inhibition": 7}
{"smiles": "COc1ccccc1C(=O)NC1=C(C)Nc2ncnn2[C@H]1c1c[nH]c2ccccc12", "% Inhibition": -5}
{"smiles": "CCOC(=O)c1sc(NC)nc1C(F)(F)F", "% Inhibition": -19}
{"smiles": "C=CCNC(=S)NS(=O)(=O)c1ccc(Cl)cc1", "% Inhibition": 3}
{"smiles": "CC1CCN(C(=O)Cc2csc(NC(=O)c3cccc(O)c3)n2)CC(C)C1", "note": "(centres undefined)", "% Inhibition": -10}
{"smiles": "O=c1[nH]c(=O)n(S(=O)(=O)c2ccccc2)cc1F", "% Inhibition": 92}
{"smiles": "COc1cccc(C(=O)C[n+]2cc(-c3ccc(Br)cc3)n(C)c2N)c1", "% Inhibition": -3}
{"smiles": "CS(=O)(=O)Nc1nc2ccc(NC(=O)c3cc(-c4ccccc4)nc4ccccc34)cc2s1", "% Inhibition": 0}
{"smiles": "CCn1cc(C(=O)Nc2ccc(C(=O)N3CCCCC3)cc2)cn1", "% Inhibition": 1}
{"smiles": "Cc1cc(C(=O)NCc2ccncc2)no1", "% Inhibition": -11}
{"smiles": "CCOc1cc(C)ccc1S(=O)(=O)NC(C)C", "% Inhibition": -3}
{"smiles": "Cc1cc(NC(=O)Cn2c(=O)n(CCc3ccccc3)c(=O)c3ccccc32)no1", "% Inhibition": 4}
{"smiles": "CCO[C@H]1C[C@H](NC(=O)Nc2ccc(F)c(C3CC3)c2)C1", "% Inhibition": 2}
{"smiles": "Cc1cc(C)nc([C@@H](C#N)C(=O)c2ccnc(OCC(F)F)c2)n1", "% Inhibition": -7}
{"smiles": "CCC1CN(CCCN2C(=O)CNC2=O)CCC1c1ccccc1", "note": "(centres undefined)", "% Inhibition": 0}
{"smiles": "COc1ccc(-c2c(C(F)(F)F)n[nH]c2-c2ccc(OCc3ccccc3F)cc2O)cc1", "% Inhibition": 90}
{"smiles": "O=C(N1CCCN(c2nc3ccccc3nc2-c2ccccc2)CC1)C(Cl)(Cl)Cl", "% Inhibition": 46}
{"smiles": "CC(=O)Nc1ccc(NC(=O)CN2CCCN(c3cncc(F)c3)CC2)cc1", "% Inhibition": -1}
{"smiles": "CC1CCC(c2noc([C@H]3CCO[C@@H]3c3cncc(Br)c3)n2)CC1", "note": "(some centres undefined)", "% Inhibition": 52}
{"smiles": "O=c1c2ccccc2nc2cc(-c3ccc(O)cc3)c(-c3ccccc3)nn12", "% Inhibition": 53}
{"smiles": "O=C(c1cccs1)N1CCN(C2CCCCCC2)CC1", "% Inhibition": 1}
{"smiles": "Cc1cc(C)n2c(=O)c3ccccc3nc2c1C#N", "% Inhibition": -5}
{"smiles": "Oc1ccccc1-c1cnc(C(F)(F)F)s1", "% Inhibition": 94}
{"smiles": "COc1ccnc(NCc2ccc(N3CCOCC3)cc2)n1", "% Inhibition": -3}
{"smiles": "COc1ccc(Cl)cc1C(=O)N(C1CCOCC1)[C@H]1CCCN(S(C)(=O)=O)C1", "% Inhibition": -9}
{"smiles": "COCCNc1nc(-c2ccccc2OC)c2c(N)n(-c3ccc(F)cc3)nc2n1", "% Inhibition": -6}
{"smiles": "C[C@H]1CCCN(S(=O)(=O)NCC(=O)Nc2ccccn2)C1", "% Inhibition": -15}
{"smiles": "CC1(C)C[C@@H](NC(=O)COc2ccc(CO)cc2)CCO1", "% Inhibition": -1}
{"smiles": "COc1ccc(-c2nccn3cc(C(=O)NCCc4ccncc4)nc23)cc1", "% Inhibition": -1}
{"smiles": "CC(C)c1ccc(-c2n[nH]nc2C(=O)c2ccccc2N)cc1", "% Inhibition": -1}
{"smiles": "FC(F)(F)C1CN(c2nc(-c3ccccn3)nc3c2CCC3)C1", "% Inhibition": 67}
{"smiles": "COc1cccc(NC(=O)Cn2c(=O)n(C)c(=O)c3sc(N4CCCC4)nc32)c1", "% Inhibition": 0}
{"smiles": "O=C([C@H]1CC(=O)N(c2ccc(F)c(Cl)c2)C1)N1CCN(C(c2ccccc2)c2ccccc2)CC1", "% Inhibition": -3}
{"smiles": "CCc1ccc(C2=C[C@@H](c3cccc(OC)c3)n3ncc(C(=O)Nc4ccc(C)cc4)c3N2)cc1", "% Inhibition": 70}
{"smiles": "CCCCn1nc(NC(=O)c2cc(C3CC3)[nH]n2)cc1C", "% Inhibition": -2}
{"smiles": "Cc1nn(C)cc1[C@@H]1CC(=O)Nc2c1cnn2C(C)(C)C", "% Inhibition": -14}
{"smiles": "CC[n+]1c(C)sc2cc(-c3ccccc3)sc21", "% Inhibition": -15}
{"smiles": "COc1ccc(-c2nn(-c3ccccc3)c(O)c2C(c2ccc(C(=O)O)cc2)c2c(-c3ccc(OC)cc3)nn(-c3ccccc3)c2O)cc1", "% Inhibition": 2}
{"smiles": "O=C(COc1ccccc1)Nc1ccc2c(c1)C(O)=Nc1cccnc1O2", "% Inhibition": 58}
{"smiles": "CN(C)c1c(F)c(F)c2cc3c(C(C)(C)C)nn(C)c3nc2c1F", "% Inhibition": 3}
{"smiles": "COc1ccsc1S(=O)(=O)N1CCC(n2ccnc2)CC1", "% Inhibition": -3}
{"smiles": "O=C(NC(c1ccccc1)c1ccccc1)C1=COCCO1", "% Inhibition": -9}
{"smiles": "Cc1cc2nnc(-c3nc4ccccc4[nH]3)c(N)n2n1", "% Inhibition": -10}
{"smiles": "N/C(CC(=O)Nc1cccc(Cl)c1)=N/O", "% Inhibition": -4}
{"smiles": "O=C1Nc2ccccc2O[C@H]2C[C@@H]1N(CC1CC1)C2", "% Inhibition": -10}
{"smiles": "Cc1cccc(CNC(=O)NC2CCOC2c2ccc(Cl)cc2)n1", "note": "(centres undefined)", "% Inhibition": -15}
{"smiles": "O=C(Nc1ccc(-c2nc3cnccc3o2)c(Cl)c1)c1sc2ccccc2c1Cl", "% Inhibition": -5}
{"smiles": "O=C(Cc1cccs1)NC1CCN(c2nnc3ccc(Cl)cn23)CC1", "% Inhibition": -12}
{"smiles": "CN1C2(c3ccccc3)C3C(=O)N(c4ccccc4)C(=O)C3C1(c1ccccc1)C1C(=O)N(c3ccccc3)C(=O)C12", "note": "(centres undefined)", "% Inhibition": 2}
{"smiles": "COc1cccc(NC(=O)c2ccc3c(c2)N(C)[C@@H]2CCCCCN2C3=O)c1", "% Inhibition": 5}
{"smiles": "COCC[C@](C)(O)CNC(=O)Nc1ccccc1", "% Inhibition": 1}
{"smiles": "COc1ccc([C@H](C(=O)Nc2ccc(N(C)C)cc2)N(Cc2ccccc2)C(=O)Cc2ccccc2)cc1OC", "% Inhibition": -4}
{"smiles": "CCc1ccc(CN2C(=O)c3c(C(=O)OC)ncn3C[C@@]2(C)C(=O)NC2CCCCCC2)cc1", "% Inhibition": 1}
{"smiles": "C[C@H](O)CNCc1ccc(Cl)cc1Cl", "% Inhibition": -8}
{"smiles": "Cc1csc(NC(=O)NCCc2cc(F)cc3c2OCOC3)n1", "% Inhibition": -14}
{"smiles": "CC(=O)N[C@H]1[C@H](c2ccccc2)N(CCCc2ccccc2)CC[C@@]1(C)O", "% Inhibition": 1}
{"smiles": "COc1nn(C)cc1C(=O)N1CCC[C@H](Oc2cccnn2)C1", "% Inhibition": 1}
{"smiles": "CN(Cc1ccc(F)c(F)c1)S(=O)(=O)C[C@H]1CCN(C(=O)OCc2ccccc2)C1", "% Inhibition": -10}
{"smiles": "CCc1nnc(NC(=O)C2CC2c2ccccc2)s1", "note": "(centres undefined)", "% Inhibition": -3}
{"smiles": "COc1cc(C)c2[nH]c3c(c(=O)c2c1)CN(CC(=O)Nc1ccc2c(c1)OCCO2)CC3", "% Inhibition": 16}
{"smiles": "Cc1cc(C(=O)Nc2ccc(Br)c(C)n2)no1", "% Inhibition": -12}
{"smiles": "Cc1ccc(NCc2ncccn2)cc1OCC1CCCCC1", "% Inhibition": 1}
{"smiles": "Nc1cc2c(cc1C1=Nc3ccccc3C(c3ccccc3)(c3ccccc3)N1)OCO2", "% Inhibition": 10}
{"smiles": "O=c1cc(COc2ccc(F)c(F)c2)nc2sccn12", "% Inhibition": 3}
